# Results reported in ChEMBL document CHEMBL3988442, “University of Dundee, Small-Polar-MMV Screening Library” (2021).
# Among all 66,000 compounds or so, about 960 (1.5%) showed an effect of 50% or more. This excerpt belongs to a sample that is enriched for strong results.
# Test system: Trypanosoma brucei
# Test: Trypanosoma brucei 72 hour study
# Assay type: functional, organism-based
# Design: scale not given: in the data most compounds retested in dose-response had high values
smiles,measurement,setting,value
COc1ccc(OCCc2cc(C3CNCCO3)nn2C)cc1 (stereo not drawn),Percent Effect,"30.3 µM, […]",1.828%
CCO[C@@H]1CO[C@@]2(CCN(Cc3ccc4c(c3)OCO4)C2)C1.O=C(O)C(F)(F)F,Percent Effect,"30.3 µM, […]",14.48%
COc1cccc(NC(=O)N(CCO)Cc2ccsc2)c1,Percent Effect,"30 µM, 30.03 µM",51.17%
CCN(CC)Cc1cc(=O)n2c(n1)CN(C(=O)c1ccc[nH]1)CCC2,Percent Effect,"30.3 µM, […]",11.69%
Cc1ccc(N2CC[C@H](OCC3CC3)[C@@H]2Cc2cnn(C)c2)nn1,Percent Effect,"30 µM, 30.03 µM",51.55%
Fc1ccccc1CN(CCCn1ccnc1)CC1CCOC1.O=C(O)CC(O)(CC(=O)O)C(=O)O (stereo not drawn),Percent Effect,"30.3 µM, […]",-0.3397%
Cc1cc(CCC(=O)O)nc(C2CCCN2c2ccnc(C)n2)n1 (stereo not drawn),Percent Effect,"30.3 µM, […]",3.845%
Cl.Cl.c1cn(-c2cnc(C3CCNCC3)cn2)cn1,Percent Effect,"30.3 µM, […]",-23.68%
CC(C)(C)c1ccc(OCC(N)=O)c(CN2C[C@H]3C[C@H](O)C[C@H]3C2)c1,Percent Effect,"30.3 µM, […]",-10.55%
COc1ccc(C(=O)N2C[C@@H](NC(=O)N(C)C)[C@H](C(C)C)C2)c(OC)n1,Percent Effect,"30 µM, 30.03 µM",-11.49%
Cc1nc(CN2CCCC(N(C)Cc3cscn3)C2)no1 (stereo not drawn),Percent Effect,"30 µM, 30.03 µM",106.7%
Cc1cc(CN(C)C2CCCN(Cc3noc(C)n3)C2)no1 (stereo not drawn),Percent Effect,"30.3 µM, […]",-25.02%
Cc1nc(CN(C)C2CCN(Cc3nc4ccccc4s3)C2)no1 (stereo not drawn),Percent Effect,"30 µM, 30.03 µM",13.35%
Cc1nc(CN(C)C2CCN(Cc3nc4ccccc4n3C)C2)no1 (stereo not drawn),Percent Effect,10 µM,-9.408%
same,Percent Effect,"30.3 µM, […]",44.6%
CN(Cc1cscn1)C1CCCN(Cc2noc(C3CC3)n2)C1 (stereo not drawn),Percent Effect,"30 µM, 30.03 µM",-28.03%
Cc1nc(CN(C)C2CCN(Cc3ccc4ccccc4n3)C2)no1 (stereo not drawn),Percent Effect,"30.3 µM, […]",99.64%
Cc1occc1C(=O)N1C[C@@H]2OCCN(c3ncccn3)[C@@H]2C1.O=C(O)C(F)(F)F,Percent Effect,"30.3 µM, […]",-9.285%
CCCc1nnc(NCCc2noc(C3CCCC3)n2)o1,Percent Effect,"30 µM, 30.03 µM",-39.45%
CCc1nc2ccccc2c(=O)n1CC1(O)CCN(C(=O)C2CC2)CC1.Cl,Percent Effect,"30.3 µM, […]",5.264%
Cc1nc(C)n(CC2CCCN(Cc3nnc(C(C)(C)C)o3)C2)n1 (stereo not drawn),Percent Effect,"30 µM, 30.03 µM",14.46%
Cn1cc(CCC(=O)N2C[C@H]3CC[C@@H]2CN(Cc2cccnc2)C3)cn1,Percent Effect,"30 µM, 30.03 µM",-23.98%
Cc1ccsc1CN(Cc1cccnc1)C1CC(C)(C)NC(C)(C)C1.O=C(O)CC(O)(CC(=O)O)C(=O)O,Percent Effect,"30.3 µM, […]",61.32%
O=C(Nc1ccc(-c2cnc(NCCO)nc2)cc1)[C@@H]1CCCCN1,Percent Effect,"30.3 µM, […]",53.19%
COCCN1C(=O)[C@H]2CC[C@@H]1CN(S(=O)(=O)c1ccc(C#N)cc1)C2,Percent Effect,"30.3 µM, […]",-35.87%
CCCN1CCC(NC(=O)c2ccc(F)cc2I)CC1,Percent Effect,"30 µM, 30.03 µM",80.53%
Cn1cc(CN2CCOC3(CCCN(c4cccc(F)c4)C3)C2)cn1.O=C(O)C(F)(F)F.O=C(O)C(F)(F)F (stereo not drawn),Percent Effect,"30.3 µM, […]",-12.05%
CCc1ccc(CN2CCCCC2c2n[nH]cc2-c2cc(C)no2)cc1.Cl (stereo not drawn),Percent Effect,"30.3 µM, […]",53.31%
COc1ccc(CN2CCCCC2c2n[nH]cc2-c2cc(C)no2)cc1.Cl (stereo not drawn),Percent Effect,"30.3 µM, […]",57.52%
O=C(c1cc(-c2ccn(CC3CC3)n2)n2ccccc12)N1CCOCC1,Percent Effect,"30.3 µM, […]",100.3%
CCN(CC)S(=O)(=O)c1ccc(CCC(=O)NCc2cc(C)on2)cc1,Percent Effect,"30.3 µM, […]",-181.3%
Cc1nc(CN2CCO[C@@H]3CN(Cc4nccs4)C[C@@H]3C2)cs1.O=C(O)C(F)(F)F.O=C(O)C(F)(F)F,Percent Effect,"30 µM, 30.03 µM",45.29%
CC(C)Oc1ncc(C(=O)N2CCC(CC(N)=O)CC2)cc1Cl,Percent Effect,"30.3 µM, […]",-51.28%
Cc1nnsc1C(=O)NCc1nn(C)c2c1CCCC2,Percent Effect,"30 µM, 30.03 µM",10.26%
CSCCC(NC(N)=O)C(=O)NCc1c(C)nn(-c2ccccc2)c1C (stereo not drawn),Percent Effect,"30 µM, 30.03 µM",-20.96%
CC1=C[C@@H](CN2CCOCC2)[C@H](C(C)C)C[C@H]1Cc1nnc(C)o1,Percent Effect,"30 µM, 30.03 µM",60.87%
O=C(Nc1cccc(CN2CCOC2=O)c1)N1CCSCC1,Percent Effect,"30 µM, 30.03 µM",53.61%
Cc1nc(O)cc(C2CCN(Cc3ccc(F)c(F)c3)C2)n1.O=C(O)CC(O)(CC(=O)O)C(=O)O (stereo not drawn),Percent Effect,"30.3 µM, […]",13.84%
CC(C)N1CCO[C@@H]2CN(C(=O)Cc3cccs3)CC[C@@H]2C1.O=C(O)C(F)(F)F,Percent Effect,"30.3 µM, […]",-84.63%
COc1ccc(C[C@H]2CN(Cc3ccoc3)CC[C@@H]2OC)cc1.O=C(O)C(F)(F)F,Percent Effect,"30.3 µM, […]",-8.959%
O=C(O)C(F)(F)F.O=C([C@@H]1C[C@@H]2CCN(c3cccc(F)c3)C[C@H]2O1)N1CCCC1,Percent Effect,"30.3 µM, […]",-10.13%
Cl.c1cnc2c(c1)cc([C@@H]1CCCO1)n2CCN1CCOCC1,Percent Effect,"30.3 µM, […]",-1.684%
Cc1ncc(C(=O)NCCOc2ccccc2F)c(C)n1,Percent Effect,"30 µM, 30.03 µM",-71.35%
CN(C)C(=O)COC[C@@H]1CC[C@H]2[C@H](CCN2c2ncccn2)O1.O=C(O)C(F)(F)F,Percent Effect,"30 µM, 30.03 µM",-8.509%
Cc1nc(C)c(C(=O)N2Cc3ccccc3OCC2CN(C)C)o1.Cl.Cl (stereo not drawn),Percent Effect,"30.3 µM, […]",-20.04%
CC1(C)CNC(=O)c2nc(-c3n[nH]c(=O)[nH]3)[nH]c2C1,Percent Effect,"30 µM, 30.03 µM",-63.36%
CNC(=O)[C@@H]1CCO[C@@H]2CCN(Cc3ccsc3)C[C@H]21.O=C(O)C(F)(F)F,Percent Effect,"30.3 µM, […]",-300.6%
NCC(c1ccccc1)N1CCc2sccc2C1 (stereo not drawn),Percent Effect,"30 µM, 30.03 µM",35.83%
CN(Cc1ccccn1)C1COC2(CCN(Cc3cccnc3)CC2)C1 (stereo not drawn),Percent Effect,"30 µM, 30.03 µM",-2.463%
Cc1ccc(-c2nc(CNC(C)CCO)[nH]c2-c2ccccn2)cc1 (stereo not drawn),Percent Effect,"30 µM, 30.03 µM",-54.5%
CCc1nc(-c2cncnc2C2CCCNC2)no1.Cl (stereo not drawn),Percent Effect,"30.3 µM, […]",10%
CCC1(CO)CCCN(Cc2nccn2Cc2ccccc2)C1 (stereo not drawn),Percent Effect,"30 µM, 30.03 µM",-5.033%
Cn1cc(CN2CCC(F)(F)C3(CCN(c4cccc(F)c4)C3)C2)cn1 (stereo not drawn),Percent Effect,"30.3 µM, […]",99.39%
CC(C)(N)C(=O)N1CCC(c2nccnc2Oc2cccc(F)c2)CC1,Percent Effect,"30.3 µM, […]",6.584%
COc1ccc(CN2CCC3(CC2)CCN(CC(C)C)C3=O)cc1.O=C(O)C(F)(F)F,Percent Effect,"30.3 µM, […]",0.8917%
CN1CCN(S(=O)(=O)c2cccnc2)c2cnccc21,Percent Effect,"30.3 µM, […]",-3.164%
FC(F)(F)c1ccccc1CCC1CCCN(Cc2cscn2)C1 (stereo not drawn),Percent Effect,"30.3 µM, […]",51.05%
Cc1nc(N(C)C2CCCCC2)ncc1C(C)NC(=O)c1cccnc1 (stereo not drawn),Percent Effect,"30.3 µM, […]",-134.2%
COc1ccccc1CC1CCCN(CC(N)=O)C1 (stereo not drawn),Percent Effect,"30 µM, 30.03 µM",-11.23%
Cn1cc(N2CC3(COCCN(Cc4nccs4)C3)OCC2=O)cn1.O=C(O)C(F)(F)F (stereo not drawn),Percent Effect,"30 µM, 30.03 µM",27.05%
COc1cccc(CN2C[C@H]3CCNCC[C@H]3S2(=O)=O)c1,Percent Effect,"30.3 µM, […]",-73.82%
COCC1N(S(=O)(=O)c2cn(C)cn2)[C@H]2CC[C@]1(O)CC2 (stereo partly drawn),Percent Effect,"30.3 µM, […]",-23.23%
COCCN1CCC2(CC1)CCN(Cc1ccccn1)CC2.O=C(O)C(F)(F)F.O=C(O)C(F)(F)F,Percent Effect,"30.3 µM, […]",-12.12%
CC(C)C1CN(c2cccc(C#N)n2)CCCN1CC1CC1 (stereo not drawn),Percent Effect,"30.3 µM, […]",-2.966%
O=C(NCC1CCOC1)N1CCN(Cc2ccc3c(c2)OCO3)CC1 (stereo not drawn),Percent Effect,"30.3 µM, […]",1.586%
CC(C)Cc1noc(CN2CCOCC2C)n1 (stereo not drawn),Percent Effect,"30 µM, 30.03 µM",-14.5%
O=c1[nH]ncc(NCCOc2ccc3c(c2)CCC3)c1Cl,Percent Effect,"30 µM, 30.03 µM",6.404%
Cc1cc2occ(CC(=O)N3CCC(O)(CN(C)C)C3)c2cc1Cl (stereo not drawn),Percent Effect,"30.3 µM, […]",99.94%
O=C(c1ccncc1)N1C[C@@H]2CC[C@H](C1)N(S(=O)(=O)c1cccnc1)C2,Percent Effect,"30 µM, 30.03 µM",-9.354%
CCn1cc(Cl)c(C(=O)NCCOC)n1,Percent Effect,"30.3 µM, […]",-26.01%
CN(C)C[C@@H]1CCC[C@@H]2CN(c3nccc(C(F)(F)F)n3)C[C@@H]21.O=C(O)C(F)(F)F,Percent Effect,"30.3 µM, […]",99.5%
Cc1cccc(OCc2nnc(SCC3CCCN(C)C3)o2)c1 (stereo not drawn),Percent Effect,"30.3 µM, […]",-11.54%
COc1ccc(C(=O)C2CCCN(c3cc(OC)ncn3)C2)c(C)c1 (stereo not drawn),Percent Effect,"30.3 µM, […]",25.96%
CN(C)C(=O)CN1C(=O)C[C@@H]2[C@@H]1CCN2Cc1cccc(C#N)c1.O=C(O)C(F)(F)F,Percent Effect,"30.3 µM, […]",-180.8%
CSc1sc(NC(=O)C2CCCN(C(N)=O)C2)nc1C (stereo not drawn),Percent Effect,"30 µM, 30.03 µM",-35.12%
Cc1cc(-c2cnc(NCc3cccnc3)nc2C(C)(C)C)on1,Percent Effect,"30 µM, 30.03 µM",25.28%
Cn1ncc2c1CCCC2NCc1cccc(OC2CCCC2)c1 (stereo not drawn),Percent Effect,"30.3 µM, […]",65.11%
Cn1cccc1C(O)CNS(=O)(=O)c1ccccc1Br (stereo not drawn),Percent Effect,"30.3 µM, […]",101.8%
c1nc(N2CCCC(Cn3cncn3)C2)c2sccc2n1 (stereo not drawn),Percent Effect,"30.3 µM, […]",1.361%
Cl.OC1(Cn2ccc3ncccc32)CCN(Cc2ccccc2F)CC1,Percent Effect,"30.3 µM, […]",12.85%
Cc1c[nH]nc1C1CCCN1Cc1ccncc1 (stereo not drawn),Percent Effect,"30.3 µM, […]",-23.61%
CCC(C)N(Cc1ccsc1)C(=O)c1ccc2[nH]nnc2c1 (stereo not drawn),Percent Effect,"30 µM, 30.03 µM",2.149%
CN(C)c1nc(N)nc(CN2CCCC2c2ccsc2)n1 (stereo not drawn),Percent Effect,"30 µM, 30.03 µM",-20.26%
Cc1cccc2nc(-c3nc4c([nH]3)CCCNC4=O)cn12,Percent Effect,"30 µM, 30.03 µM",66.46%
Cc1nc(CNC(=O)Nc2ccc3c(ccn3CCN(C)C)c2)no1,Percent Effect,"30.3 µM, […]",-6.711%
COCC(=O)N1CCCCC1c1nc(N(C)C)ncc1-c1cc(C)no1 (stereo not drawn),Percent Effect,"30.3 µM, […]",-6.324%
CC(C)c1nc(CNC2CCN(S(C)(=O)=O)CC2)cs1,Percent Effect,"30.3 µM, […]",-4.773%
CC(C)Cn1ccc2c(NC(=O)c3n[nH]c4c3CCC4)cccc21,Percent Effect,"30 µM, 30.03 µM",8.967%
CCc1nc(C2CCCN2C(=O)c2cc[nH]n2)no1 (stereo not drawn),Percent Effect,10 µM,-9.958%
same,Percent Effect,"30.3 µM, […]",8.971%
O=C(NCc1ccco1)N1CCC(n2ccc(C(F)(F)F)n2)CC1,Percent Effect,"30 µM, 30.03 µM",-15.14%
O=C(O)C(F)(F)F.c1coc(CN2CC[C@H]3O[C@@H](COCC4CC4)CC[C@H]32)c1,Percent Effect,"30 µM, 30.03 µM",-38.88%
Cc1nc(CN2C(=O)CC[C@@H]3[C@H]2CCN3C2CCOCC2)cs1.O=C(O)C(F)(F)F,Percent Effect,"30 µM, 30.03 µM",-42.08%
CC(=O)N1CCC2(CC1)CCN(C(=O)c1cccc(C(F)(F)F)c1)C2,Percent Effect,"30 µM, 30.03 µM",38.42%
Cc1nccc(NCc2cncc3c2CCN(CC2CC2)C3)n1.Cl.Cl,Percent Effect,"30.3 µM, […]",-82.02%
COc1cccc(S(=O)(=O)CCN2CCN(CC(F)F)CC2)c1,Percent Effect,"30.3 µM, […]",100.9%
COc1cccc(S(=O)(=O)CCN2CCN(CCO)CC2)c1,Percent Effect,"30.3 µM, […]",19.12%
COCCN1CCN(CCS(=O)(=O)c2cccc(OC)c2)CC1,Percent Effect,"30.3 µM, […]",-9.149%
